The text below walks through data of PubChem BioAssay (Tox21).

Results filed as inconclusive are left out. Entries that show only a call come without a potency. A number with no mark means an inactive call. Activity calls are given as the source filed them. Calls follow the shape of the dose curve; as a rule, active = well fitted inhibition curve with a large enough effect in the repeat runs; inconclusive = weak or mixed curves; inactive = no such curve, though single readings can be large or run the other way.
Potency is read from the fitted curve at half-maximal effect.

Sequence of Cytochrome P450 3A4 (Homo sapiens) (P08684 whole entry, looked up): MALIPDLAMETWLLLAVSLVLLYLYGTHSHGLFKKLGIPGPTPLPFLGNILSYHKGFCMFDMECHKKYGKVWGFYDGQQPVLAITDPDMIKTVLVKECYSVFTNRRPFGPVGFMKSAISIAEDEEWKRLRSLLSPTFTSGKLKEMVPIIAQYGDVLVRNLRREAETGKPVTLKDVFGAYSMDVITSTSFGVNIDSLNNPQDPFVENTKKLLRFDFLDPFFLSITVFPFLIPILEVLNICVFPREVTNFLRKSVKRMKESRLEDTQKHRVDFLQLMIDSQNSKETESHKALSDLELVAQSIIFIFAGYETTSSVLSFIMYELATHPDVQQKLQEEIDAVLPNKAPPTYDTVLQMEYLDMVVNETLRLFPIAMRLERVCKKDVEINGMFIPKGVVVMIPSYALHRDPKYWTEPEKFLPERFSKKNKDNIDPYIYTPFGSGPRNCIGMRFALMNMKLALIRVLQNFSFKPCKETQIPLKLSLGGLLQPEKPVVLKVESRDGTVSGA

This experiment concerns the target Cytochrome P450 3A4 (Homo sapiens) (UniProt P08684). Description: Cytochrome P450 Family 3 Subfamily A Member 4 (CYP3A4) small molecule antagonists: luciferase reporter qHTS assay (AID 1671201). Also: nearly all actives have a fitted effect of over 50% in size. To be noted: P450-Glo CYP3A4 enzyme, luciferin luminescence, 1 h; series mostly up to 115 µM. The text has this: National Center for Advancing Translational Sciences [NCATS]
U.S. Environmental Protection Agency [EPA]
National Institutes of Environmental Health Sciences [NIEHS]
National Toxicology Program [NTP]
U.S. Food and Drug Administration [FDA]
Cytochrome P450 (CYP) enzymes are membrane-bound hemeproteins that play a key role in metabolism of drugs and xenobiotics. Evaluation of the effect of chemicals on CYP isozymes is useful to minimize the adverse drug reactions and toxicities in drug development process. Tox21 chemicals were tested for their effect on CYP enzyme activities by using P450-Glo (TM) screening systems (Promega Corporation, Madison, WI). These systems provide a luminescent method containing proluciferin substrates and are converted to luciferin products by CYP isozymes. The luciferin products formed are detected with a luciferin detection reagent, and the amount of light produced is proportional to CYP activity. P450-Glo (TM) CYP3A4 screening system (Catalog. No. V9910) was used to detect the compounds that interfere in CYP3A4 activity. The positive control compound used for CYP3A4 assay is ketoconazole (Sigma-Aldrich, St. Louis, MO).
Tox21 Assay Protocol Summary:
Two ul of enzyme-substrate mix was dispensed into medium binding white/solid 1536-well plates (Greiner Bio-One North America Inc., Monroe, NC) using a BioRaptr Flying Reagent Dispenser (FRD, Beckman Coulter, Brea, CA). Compounds dissolved in DMSO and positive control (ketoconazole) were transferred to the assay plates at 23 nl using a Pintool station (Wako, San Diego, CA). The assay plates were incubated at room temperature for 10 min. Then 2 ul of NADPH regeneration solution was added to each well of the assay plates using an FRD and incubated at room temperature for 1 h. The reaction was stopped by adding 4 ul of detection reagent using an FRD and after 20 min incubation at room temperature the luminescence signal was measured using a ViewLux plate reader (Perkin Elmer, Shelton, CT). Data were expressed as relative luminescence units.
(In general: In a reporter assay the amount or activity of a reporter protein is the signal.)
For the molecule `C[C@H]1NCc2cc(-c3ccc4c(=O)c(C(=O)O)cn(C5CC5)c4c3OC(F)F)ccc21`, the activity change, negative = inhibition is 10.5% [at 23.6 µM].

Take `O=C(c1ccc(O)c(O)c1)c1ccc(O)cc1O`: the Potency is 5.63 µM (active).

With `C=CCn1c(=O)n(CC=C)c(=O)n(CC=C)c1=O`, the Potency was 2.82 µM (active).

Turning to `O=C(Oc1ccccc1)Oc1ccccc1`, the Potency result was “inactive”.

As to `Cc1cccc(C(=O)O)c1O`, the Potency result is “inactive”.

On to `COc1cc(C)ccc1O`, for which the Potency result is “inactive”.

For `CN(C)Cc1ccccc1O`, the Potency entry was “inactive”.

`Cc1ccc(O)c(N)c1`: the Potency was 15.9 µM (active).

With `CC(C)=CCC1=C(O)c2ccccc2C(=O)C1=O`, the Potency entry was “inactive”.

For `Nc1nc2c(ncn2COCCO)c(=O)[nH]1`, the Potency entry is “inactive”.

`CN(C)CCN1CCN(c2cccc(Cl)c2)C1=O`: the Potency entry is “inactive”.

As to `Cc1cccc2cccnc12`, the Potency result was “inactive”.

With `CCCCCCCC`, the Potency result is “inactive”.

For `CCC(=O)C(=O)CC`, the Potency is 5.88 µM (active).

`Cc1c(C)c2c(c(C)c1O)CC[C@@](C)(CCC[C@H](C)CCC[C@H](C)CCCC(C)C)O2`: the Potency result was “inactive”.

As to `ClCCl`, the Potency entry was “inactive”.

For the molecule `CCC(C)(CCC(C)C)C(=O)[O][Sn]([CH3])([CH3])[O]C(=O)C(C)(CC)CCC(C)C` (stereo not given), the Potency entry is “inactive”.

As to `CC(C)(C)c1ccc(C(O)CCCN2CCC(C(O)(c3ccccc3)c3ccccc3)CC2)cc1` (stereo not given), the Potency result was “inactive”.

Turning to `O=C1C(c2[nH]c3ccc(S(=O)(=O)O)cc3c2O)=Nc2ccc(S(=O)(=O)O)cc21`, the Potency entry is “inactive”.

In the case of `COC1=C(OC)C(=O)C(CCCCCCCCCCO)=C(C)C1=O`, the Potency entry is “inactive”.

With `OC1CCC(C2CCCCC2)CC1` (stereo not given), the Potency entry was “inactive”.

Consider `CC(C)=CCNc1ncnc2c1ncn2[C@@H]1O[C@H](CO)[C@@H](O)[C@H]1O`, for which the Potency result is “inactive”.

As for `O=C(O)c1ccc2cc(C(=O)O)ccc2c1`, the Potency result is “inactive”.

`COC(C)=O`: the Potency result is “inactive”.

On to `Nc1ccc(C(=O)O)c(O)c1`, for which the Potency entry is “inactive”.

In the case of `CCC(COC(=O)CCS)(COC(=O)CCS)COC(=O)CCS`, the Potency is 3.56 µM (active).

`CCc1oc2ccccc2c1C(=O)c1cc(I)c(O)c(I)c1`: the Potency result was “inactive”.

Consider `C=CC(=O)Nc1cc2c(Nc3ccc(F)c(Cl)c3)ncnc2cc1OCCCN1CCOCC1`, for which the Potency is 12.3 µM (active).

Turning to `COc1cccc(OC)c1C(=O)O`, the Potency entry was “inactive”.

With `CC1(C)CCC[C@]2(C)[C@H]3CC(=O)O[C@]3(C)CC[C@@H]12`, the Potency was 31.7 µM (active).

For the molecule `CC(C)CCCCCOC(=O)CCS`, the Potency result was “inactive”.

Turning to `Cc1ccc(-c2ccccc2)cc1`, the Potency entry was “inactive”.

For `CCCCCC/C=C\CCCCCCCC(=O)O`, the Potency entry was “inactive”.

With `O=C(O)CCN(C1(C(=O)NO)CCCC1)S(=O)(=O)c1ccc(Oc2ccc(F)cc2)cc1`, the Potency result is “inactive”.

For `O=c1[nH]c2ccccc2n1CCCN1CCN(C(c2ccccc2)c2ccccc2)CC1`, the Potency result was “inactive”.

As for `CC/C=C\CCCCCO`, the Potency entry is “inactive”.

Regarding `C/C=C/C=C/COC(=O)C(C)C`, the Potency is 28.3 µM (active).

On to `NC(=O)c1cccc([N+](=O)[O-])c1`, for which the Potency entry is “inactive”.

Consider `COc1cc(S(=O)(=O)O)c(C)cc1N=Nc1c(O)ccc2cc(S(=O)(=O)O)ccc12`, for which the Potency result is “inactive”.

Regarding `CCN(CC)c1ccc2c(-c3ccc(S(=O)(=O)O)cc3S(=O)(=O)[O-])c3ccc(=[N+](CC)CC)cc-3oc2c1`, the Potency is 14.6 µM (active).
